Data from PubChem BioAssay AID720517 (National Center for Advancing Translational Sciences (NCATS), 2013).
Inconclusive results are not listed. Values without a mark were called inactive. Calls follow the shape of the dose curve; as a rule, active = well fitted activation curve with a large enough effect; inconclusive = small, poorly fitted or top-dose-only effect; inactive = flat fitted curve, though single readings scatter.

assay: qHTS for Inhibitors of Cell Surface uPA Generation: FP59 Counterscreen for Cherry-picked Compounds; conditions: FP59 anthrax toxin cytotoxicity counterscreen, cells; series mostly up to 115 µM; activity (protection from FP59): at the top concentration; also: 0% is about no effect

Compound	activity (protection from FP59) [%]
Fc1cccc(Cl)c1CSc1ccc(-c2cccnc2)nn1	-1.46
CC(C)CCN1C(=O)c2ccc(-c3nc4ccccc4c(=O)o3)cc2C1=O	-1.05
COc1cc(/C=C(/C#N)C(=O)Nc2ccccc2)ccc1OCc1ccc(C(=O)O)cc1	0.218
CS(=O)(=O)c1ccc(Cl)c(NC(=O)COC(=O)CNC(=O)c2cccs2)c1	-1.36
O=C(Cn1cnc2c(OCc3ccccc3)ncnc21)NCCCN1CCCC1=O	-1.32
Nc1ccc(S(=O)(=O)c2ccccc2)nc1	-1.36
CCN1CCCCC(=N/O)/C(=N/O)CCCC1	-1.44
COc1cccc(NC(=O)c2nnn(CC(=O)Nc3cc(C)cc(C)c3)c2N)c1	-1.39
O=C(CSc1ccc(Cl)cc1)Nc1ccc(C2SCCS2)cc1	-1
Cc1cccc(N2CCN(Cc3ccc(Br)o3)CC2)c1C	-1.14
COCCN(C(=O)CSc1nnc(-c2ccncc2)n1C)c1c(N)n(CC(C)C)c(=O)[nH]c1=O	-1.31
C[C@H]1CN([C@@H](C)CO)C(=O)c2cccc(NC(=O)c3cnccn3)c2O[C@@H]1CN(C)S(=O)(=O)c1ccc(F)cc1	-0.99
COc1ccccc1-c1ccc(SCC(=O)NCCc2ccccc2)nn1	-1.22
CCn1c(=O)cc(C(=O)OC)sc1=Nc1ccc(F)c(F)c1	-0.708
O=C(CCCC(=O)N(c1cccc(F)c1)C(C(=O)NC1CCCC1)c1ccc(O)cc1)Nc1ccccn1 (centres undefined)	-1.23
O=C(NCCN1CCOCC1)c1ccc2c(c1)N(Cc1ccc(Cl)cc1)CCS2	-1.33
COc1ccc(C(=O)NCCOC(C)C)cc1OC1CCN(C(C)=O)CC1	-1.24
COc1cc(/C=N/NC(=O)c2ccncc2)ccc1O	-1.39
CC[C@]1(C(=O)OC)[C@H]2C(=O)N(C)C(=O)[C@H]2[C@H]2CN(C)C(=NC3CCCCC3)N21	0.0361
Cn1nc(N2CCN(S(=O)(=O)c3ccccc3)CC2)c(=O)n(C)c1=O	-1.3

Compound	activity (protection from FP59) [%]
CCCCCCCCCOC(=O)C1N2C(=O)[C@@H](NC(=O)COc3ccccc3)[C@H]2SC1(C)C (some centres undefined)	-0.421
Cn1c(=O)c(=O)n(C)c2cc(S(=O)(=O)CCC(=O)Nc3ccc(F)cc3)ccc21	-1.37
C/C=C(/C(=C/C)c1ccc(O)cc1)c1ccc(O)cc1	-1.04
CCCCCOC(=O)Nc1nnc(CCCCC)s1	-0.0737
CC(C)N1CCc2c(sc(NC(=O)Cc3ccccc3)c2C(N)=O)C1	-1.41
Cc1ccc(S(=O)(=O)N2CCN(C(=O)c3n[nH]c(=O)c4ccccc34)CC2)cc1	-1.23
Cn1c(C2CCCCC2)nc2cc(N)ccc21	-1.49
COc1ccc(-c2csc(NC(C)c3nc4cc(C(=O)NCCCO)ccc4n3Cc3ccc(C)cc3)n2)cc1 (centres undefined)	7.96
CN(c1ccccc1)S(=O)(=O)c1ccc(C(=O)Nc2nnc(C3CC3)o2)cc1	-0.58
O=C(COc1cccc2ccccc12)NNC(=O)c1cnccn1	-0.155
CC(C)OC(=O)Nc1ccc(-c2ccc(NC(=O)OC(C)C)cc2Cl)c(Cl)c1	-1.28
O=C1OCC/C1=C\c1ccc(O)cc1	-1.59
O=C(C[n+]1ccccc1)Nc1ccccc1C(F)(F)F	-1.29
CC(/C=C/C1(O)C(C)CC(O)CC1(C)C)OC1OC(CO)C(O)C(O)C1O (centres undefined)	-1.29
COc1ccc(CCNC(=O)Cn2c(=O)n(-c3cc(F)ccc3F)c(=O)c3sccc32)cc1OC	-1.16
NS(=O)(=O)c1ccc(CCNC(=O)c2ccc(Cl)s2)cc1	-1.27
O=C(C1CCN(c2nnc(N3CCCC3=O)s2)CC1)N1CCN(c2cccc(C(F)(F)F)c2)CC1	-1.53
COC(=O)CCNS(=O)(=O)c1ccc2nsnc2c1	-1.4
O=C(NC1CC1)C1CCCN(C(=O)NC2CCCCC2)C1 (centres undefined)	-1.52
